# Reference: PubChem BioAssay (NCATS)
# “And” between values parts separate entries of the source, which are not always exact repeats. Equal values may be shown once. Inconclusive results are not listed. The source made the active and inactive calls. Unless noted, calls come from the whole dose curve.
# Tests used:
# [1] = biological target: Bile acid receptor (Homo sapiens) (UniProt Q96RI1); test: qHTS assay for small molecule agonists of farnesoid X receptor signaling (AID 588527); conditions: HEK293T FXR-UAS-bla, beta-lactamase ratio, 16 h; stronger effect = higher value;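 note: 0% = vehicle basal and 100% = reference agonist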
# Sequence of Bile acid receptor (Homo sapiens) (Q96RI1 whole entry, looked up): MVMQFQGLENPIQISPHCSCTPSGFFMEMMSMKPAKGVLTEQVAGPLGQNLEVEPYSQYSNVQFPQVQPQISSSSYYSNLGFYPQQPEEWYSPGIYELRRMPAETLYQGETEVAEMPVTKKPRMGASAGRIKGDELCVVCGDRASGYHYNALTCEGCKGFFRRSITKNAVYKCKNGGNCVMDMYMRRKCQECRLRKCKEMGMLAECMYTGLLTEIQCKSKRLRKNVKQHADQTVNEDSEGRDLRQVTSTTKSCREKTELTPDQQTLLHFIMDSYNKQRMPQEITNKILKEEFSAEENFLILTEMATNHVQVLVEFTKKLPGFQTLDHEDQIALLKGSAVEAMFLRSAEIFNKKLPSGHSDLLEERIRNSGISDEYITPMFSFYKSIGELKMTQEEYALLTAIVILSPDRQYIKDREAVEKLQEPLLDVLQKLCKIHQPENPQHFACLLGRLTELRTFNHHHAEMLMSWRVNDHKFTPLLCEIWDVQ
# How it was run: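 Agonist-mode beta-lactamase reporter in GeneBLAzer FXR-UAS-bla HEK293T cells, titration up to 92 uM, 16 h exposure at 37 C, CCF4 fluorescence. Response scaled to DMSO (0%) and 100 uM chenodeoxycholic acid (100%), then Hill-fitted for EC50 and efficacy.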
# [2] = biological target: Peroxisome proliferator-activated receptor delta (Homo sapiens) (UniProt Q03181); test: qHTS assay for small molecule agonists of peroxisome proliferator-activated receptor delta signaling (AID 588534); conditions: HEK293T PPARdelta-UAS-bla, beta-lactamase ratio, 18 h; series mostly up to 76.7 µM;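 note: 0% = DMSO basal wells and 100% = positive control agonist at 10 µM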
# Sequence of Peroxisome proliferator-activated receptor delta (Homo sapiens) (Q03181 whole entry, looked up): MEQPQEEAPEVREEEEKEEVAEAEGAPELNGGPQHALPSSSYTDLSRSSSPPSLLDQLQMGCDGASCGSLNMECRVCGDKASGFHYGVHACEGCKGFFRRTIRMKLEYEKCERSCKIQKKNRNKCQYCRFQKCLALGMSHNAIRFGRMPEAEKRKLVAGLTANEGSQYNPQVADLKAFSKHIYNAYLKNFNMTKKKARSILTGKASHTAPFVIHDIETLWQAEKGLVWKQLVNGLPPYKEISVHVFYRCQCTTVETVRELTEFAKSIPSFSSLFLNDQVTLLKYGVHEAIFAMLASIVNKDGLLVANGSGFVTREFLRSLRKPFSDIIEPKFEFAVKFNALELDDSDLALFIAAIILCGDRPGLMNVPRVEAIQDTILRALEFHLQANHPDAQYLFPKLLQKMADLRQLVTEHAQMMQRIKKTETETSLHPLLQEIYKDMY
# How it was run: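 Reporter cells were plated and held 5 hrs at 37 C before compounds were added. After 18 hrs at 37 C, CCF4 dye was loaded for 2 hrs at RT and fluorescence measured.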
# [3] = biological target: Estrogen receptor (Homo sapiens) (UniProt P03372); test: qHTS assay for small molecule agonists of estrogen receptor alpha signaling (AID 588514); conditions: ER-alpha-UAS-bla HEK293, beta-lactamase ratio, 18 h; series mostly up to 76.8 µM; note: nearly all actives have a fitted effect of over 70% in size; note: potency is the fitted concentration of half-maximal effect;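 for activation: 0% = vehicle only and 100% = reference agonist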
# Sequence of Estrogen receptor (Homo sapiens) (P03372 whole entry, looked up): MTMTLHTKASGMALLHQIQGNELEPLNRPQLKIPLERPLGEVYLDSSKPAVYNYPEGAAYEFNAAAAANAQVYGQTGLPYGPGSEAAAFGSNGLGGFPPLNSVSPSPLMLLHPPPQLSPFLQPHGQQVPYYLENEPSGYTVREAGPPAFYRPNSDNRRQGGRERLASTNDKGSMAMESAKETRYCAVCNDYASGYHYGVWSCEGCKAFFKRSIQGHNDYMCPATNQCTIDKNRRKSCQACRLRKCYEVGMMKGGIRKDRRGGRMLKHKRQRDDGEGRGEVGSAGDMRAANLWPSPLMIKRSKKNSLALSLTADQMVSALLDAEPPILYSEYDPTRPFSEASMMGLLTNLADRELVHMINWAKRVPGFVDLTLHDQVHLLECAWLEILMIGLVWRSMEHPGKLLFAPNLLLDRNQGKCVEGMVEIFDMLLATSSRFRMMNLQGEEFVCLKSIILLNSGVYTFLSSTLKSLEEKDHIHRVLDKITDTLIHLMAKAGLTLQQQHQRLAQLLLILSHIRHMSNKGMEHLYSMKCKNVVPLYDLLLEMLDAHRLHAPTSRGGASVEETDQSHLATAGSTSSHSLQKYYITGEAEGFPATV
# How it was run: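 Reporter-gene assay. […] controls beta-lactamase in HEK 293 GripTite cells; after 18 hrs with compound, CCF4 substrate is added for 2 hrs and fluorescence is read.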
# [4] = biological target: Glucocorticoid receptor (Homo sapiens) (UniProt P04150); test: qHTS assay for small molecule agonists of glucocorticoid receptor signaling (AID 588532; active = well fitted curve in the direction sought with a large enough effect in the signal ratio, with a control signal flat; the % refers to the signal ratio;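 note: 100% = dexamethasone at 0.1 µM and 0% = DMSO only wells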); conditions: HeLa MMTV-bla, beta-lactamase ratio, agonist, 18 h; stronger effect = higher value; percent of dexamethasone control, DMSO zero
# Sequence of Glucocorticoid receptor (Homo sapiens) (P04150 whole entry, looked up): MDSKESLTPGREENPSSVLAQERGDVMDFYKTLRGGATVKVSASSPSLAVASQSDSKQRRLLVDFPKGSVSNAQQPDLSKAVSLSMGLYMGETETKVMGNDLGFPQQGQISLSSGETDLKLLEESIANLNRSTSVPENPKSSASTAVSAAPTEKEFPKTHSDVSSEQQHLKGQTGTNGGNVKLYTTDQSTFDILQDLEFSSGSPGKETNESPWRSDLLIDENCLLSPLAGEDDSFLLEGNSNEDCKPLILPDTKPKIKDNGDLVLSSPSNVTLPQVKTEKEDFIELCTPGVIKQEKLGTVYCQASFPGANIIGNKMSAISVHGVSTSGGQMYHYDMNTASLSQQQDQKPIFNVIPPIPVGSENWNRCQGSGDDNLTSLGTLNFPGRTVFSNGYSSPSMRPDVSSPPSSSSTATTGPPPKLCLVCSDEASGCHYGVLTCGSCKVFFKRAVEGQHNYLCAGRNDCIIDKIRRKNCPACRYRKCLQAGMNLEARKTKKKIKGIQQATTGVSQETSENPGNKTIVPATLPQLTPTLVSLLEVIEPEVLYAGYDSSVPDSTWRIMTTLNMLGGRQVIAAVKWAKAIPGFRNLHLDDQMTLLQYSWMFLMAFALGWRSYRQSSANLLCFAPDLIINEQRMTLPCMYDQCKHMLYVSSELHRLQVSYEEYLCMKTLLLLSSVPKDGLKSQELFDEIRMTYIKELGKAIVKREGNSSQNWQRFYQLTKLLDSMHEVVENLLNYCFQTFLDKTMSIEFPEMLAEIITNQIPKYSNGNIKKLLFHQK
# How it was run: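 MMTV-bla HeLa, beta-lactamase reporter; medium with 1% charcoal/dextran-stripped FBS; cpds up to 92 uM, 18 h, 37 C; CCF4 readout 460/530 nm; Hill fit → EC50, efficacy vs 0.1 uM dexamethasone = 100%.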
# [5] = biological target: Glucocorticoid receptor (Homo sapiens) (UniProt P04150); test: qHTS assay for small molecule antagonists of glucocorticoid receptor signaling (AID 588533; active = well fitted inhibition curve with a large enough effect in the signal ratio, with a control signal flat, not every such curve was filed as active; the % refers to the signal ratio;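 note: cells stimulated with 2 nM dexamethasone as agonist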; note: potency is the fitted concentration of half-maximal effect); conditions: HeLa MMTV-bla, GRE beta-lactamase ratio, antagonist mode, 18 h; series mostly up to 76.8 µM
# How it was run: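 Antagonist-mode qHTS: compound titrations added to GRE-bla HeLa cells, then dexamethasone 2 nM final; 18 h, 37 C. CCF4 FRET fluorescence normalized to dexamethasone and DMSO; IC50 from Hill fit.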
# [6] = qHTS assay for small molecule antagonists of retinoid X receptor alpha signaling (AID 588546; active = well fitted inhibition curve with a large enough effect in the signal ratio, with a control signal flat, not every such curve was filed as active; the % refers to the signal ratio; note: potency is the fitted concentration of half-maximal effect); conditions: HEK293T RXRa-UAS-bla, beta-lactamase ratio, antagonist mode; measured here: W530 green channel, cytotoxicity proxy
# How it was run: (§1)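 Beta-lactamase reporter inhibition, read as CCF4 fluorescence ratio (ex 405, em 460/530 nm) after 2 h at RT. HEK293T UAS-bla cells, 2500/well, were stimulated with 9-cis-RA at 500 or 100 nM final alongside test compound for 18 h at 37 C.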
# [7] = biological target: Retinoic acid receptor RXR-alpha (Homo sapiens) (UniProt P19793); test: as above; conditions: HEK293T RXRa-UAS-bla, beta-lactamase ratio, antagonist mode
# Sequence of Retinoic acid receptor RXR-alpha (Homo sapiens) (P19793 whole entry, looked up): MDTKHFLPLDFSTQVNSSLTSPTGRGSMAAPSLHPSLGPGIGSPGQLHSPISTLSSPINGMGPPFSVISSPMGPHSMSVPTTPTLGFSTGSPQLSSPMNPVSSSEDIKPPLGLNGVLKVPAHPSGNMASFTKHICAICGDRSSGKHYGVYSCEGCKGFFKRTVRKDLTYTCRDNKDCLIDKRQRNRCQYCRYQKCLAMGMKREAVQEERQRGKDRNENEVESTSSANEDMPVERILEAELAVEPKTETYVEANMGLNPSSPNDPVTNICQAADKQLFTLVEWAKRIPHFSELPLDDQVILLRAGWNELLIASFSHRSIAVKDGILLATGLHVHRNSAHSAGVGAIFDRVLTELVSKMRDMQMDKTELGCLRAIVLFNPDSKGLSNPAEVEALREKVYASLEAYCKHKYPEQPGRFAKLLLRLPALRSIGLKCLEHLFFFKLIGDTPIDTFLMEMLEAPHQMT
# How it was run: as §1
# [8] = biological target: Vitamin D3 receptor (Homo sapiens) (UniProt P11473); test: qHTS assay for small molecule agonists of vitamin D receptor signaling (AID 588543); conditions: HEK293T VDR-UAS-bla, beta-lactamase ratio, 16 h; series mostly up to 76.8 µM;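 note: 0% = DMSO basal and 100% = reference agonist control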
# Sequence of Vitamin D3 receptor (Homo sapiens) (P11473 whole entry, looked up): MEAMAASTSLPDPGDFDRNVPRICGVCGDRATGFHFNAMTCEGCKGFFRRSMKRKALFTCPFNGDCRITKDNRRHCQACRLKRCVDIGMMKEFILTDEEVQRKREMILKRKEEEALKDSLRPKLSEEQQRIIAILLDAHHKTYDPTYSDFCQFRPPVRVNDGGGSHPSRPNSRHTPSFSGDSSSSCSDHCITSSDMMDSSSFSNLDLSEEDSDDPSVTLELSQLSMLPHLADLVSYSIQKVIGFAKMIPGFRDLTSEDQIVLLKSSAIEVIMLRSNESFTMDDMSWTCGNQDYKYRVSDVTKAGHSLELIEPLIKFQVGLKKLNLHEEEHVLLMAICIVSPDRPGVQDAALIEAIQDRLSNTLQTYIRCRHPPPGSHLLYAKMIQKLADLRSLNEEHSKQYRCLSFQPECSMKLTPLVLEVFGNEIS
# How it was run: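 Measured: β-lactamase reporter activity (CCF4, 405 nm excitation, 460/530 nm emission) in HEK293T VDR-UAS-bla cells after 16 h compound exposure at 37 °C. Normalization against 50 nM 1α,25-dihydroxyvitamin D3 and DMSO; Hill-fit EC50.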
# [9] = biological target: Thyroid hormone receptor beta (Homo sapiens) (UniProt P10828); test: qHTS assay for small molecule agonists of thyroid hormone receptor beta signaling (AID 588545); conditions: TR-UAS-bla GripTite HEK 293, beta-lactamase ratio, agonist mode, 18 h, percent of T3 response, DMSO as zero; series mostly up to 76.7 µM;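 note: 0% = DMSO only and 100% = 10 nM T3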
# Sequence of Thyroid hormone receptor beta (Homo sapiens) (P10828 whole entry, looked up): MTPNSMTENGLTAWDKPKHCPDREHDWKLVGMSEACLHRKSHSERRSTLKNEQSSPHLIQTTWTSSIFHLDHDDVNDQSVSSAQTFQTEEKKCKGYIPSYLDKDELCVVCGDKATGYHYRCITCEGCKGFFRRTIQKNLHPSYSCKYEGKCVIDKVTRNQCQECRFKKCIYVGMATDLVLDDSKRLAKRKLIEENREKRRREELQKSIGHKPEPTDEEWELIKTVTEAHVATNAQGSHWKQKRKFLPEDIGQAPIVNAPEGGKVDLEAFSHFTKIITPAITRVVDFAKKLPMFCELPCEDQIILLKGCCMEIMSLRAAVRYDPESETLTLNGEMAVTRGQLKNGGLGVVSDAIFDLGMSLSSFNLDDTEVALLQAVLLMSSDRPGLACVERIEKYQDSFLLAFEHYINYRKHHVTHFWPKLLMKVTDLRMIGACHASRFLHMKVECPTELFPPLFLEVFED
# How it was run: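 Efficacy and EC50 values derive from Hill fits of qHTS titration data, normalized to 10 nM T3 and DMSO-only wells. HEK 293 reporter cells were stimulated for 18 hrs at 37 C, with beta-lactamase activity measured by CCF4 fluorescence.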
# [10] = biological target: Estrogen receptor (Homo sapiens) (UniProt P03372); test: qHTS assay for small molecule antagonists of estrogen receptor alpha signaling (AID 588513; active = well fitted curve in the direction sought with a large enough effect in the signal ratio, with a control signal flat, not every such curve was filed as active; the % refers to the signal ratio; note: % is set by controls: 0 for no effect and ±100 for the full control effect); conditions: ER-alpha-UAS-bla HEK293, beta-lactamase ratio, antagonist mode; series mostly up to 76.9 µM
# How it was run: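 Antagonist-mode qHTS in ER-alpha-UAS-bla HEK 293 cells: compound titration, 0.5nM estradiol for 18 h, CCF4 fluorescence, Hill-derived IC50.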
# [11] = biological target: Peroxisome proliferator-activated receptor gamma (Homo sapiens) (UniProt P37231); test: qHTS assay for small molecule agonists of peroxisome proliferator-activated receptor gamma signaling (AID 588536; active = well fitted curve in the direction sought with a large enough effect in the signal ratio, with a control signal flat, not every such curve was filed as active; the % refers to the signal ratio;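 note: 0% = DMSO basal wells and 100% = rosiglitazone at 2 µM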); conditions: HEK293 PPARg-UAS-bla, beta-lactamase ratio, 16 h, percent of rosiglitazone response, DMSO as zero; series mostly up to 76.7 µM
# Sequence of Peroxisome proliferator-activated receptor gamma (Homo sapiens) (P37231 whole entry, looked up): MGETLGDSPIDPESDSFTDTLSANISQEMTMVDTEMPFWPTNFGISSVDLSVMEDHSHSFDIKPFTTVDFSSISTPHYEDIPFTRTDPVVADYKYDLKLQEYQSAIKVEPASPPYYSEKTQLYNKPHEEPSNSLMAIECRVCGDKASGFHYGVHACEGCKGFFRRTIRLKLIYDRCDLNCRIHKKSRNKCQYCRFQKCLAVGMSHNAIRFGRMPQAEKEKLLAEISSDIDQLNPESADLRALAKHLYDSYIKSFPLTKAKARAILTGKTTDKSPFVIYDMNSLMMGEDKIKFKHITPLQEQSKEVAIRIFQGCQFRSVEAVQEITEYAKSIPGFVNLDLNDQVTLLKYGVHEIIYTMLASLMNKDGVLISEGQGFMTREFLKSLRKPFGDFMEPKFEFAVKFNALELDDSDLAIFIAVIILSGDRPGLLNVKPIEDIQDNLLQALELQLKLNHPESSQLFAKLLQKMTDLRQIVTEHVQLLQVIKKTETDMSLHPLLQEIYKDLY
# How it was run: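 Ratiometric blue/green fluorescence (405 nm excitation; 460 and 530 nm emission) from CCF4-loaded HEK293 reporter cells serves as signal. Exposure to test compounds lasts 16 h at 37 C in medium containing 1% charcoal/dextran-treated serum.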
# [12] = biological target: Peroxisome proliferator-activated receptor gamma (Homo sapiens) (UniProt P37231); test: qHTS assay for small molecule antagonists of peroxisome proliferator-activated receptor gamma signaling (AID 588537; active = well fitted inhibition curve with a large enough effect in the signal ratio, with a control signal flat, not every such curve was filed as active; the % refers to the signal ratio;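 note: reporter cells co-stimulated with 50 nM rosiglitazone agonist during compound treatment; % of control where 0% means no effect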); conditions: HEK293 PPARg-UAS-bla, beta-lactamase ratio, antagonist mode; series mostly up to 76.8 µM
# How it was run: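 PPAR-gamma-UAS-bla HEK293 cells (3000/well, 1% charcoal/dextran-stripped FBS) were preincubated 6-6.5 h at 37 C, given titrated compounds, then stimulated with 50 nM rosiglitazone for 16 h. Beta-lactamase activity was read with CCF4 dye; IC50 came from Hill fits.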
# [13] = biological target: Vitamin D3 receptor (Homo sapiens) (UniProt P11473); test: qHTS assay for small molecule antagonists of vitamin D receptor signaling (AID 588541); conditions: HEK293T VDR-UAS-bla, beta-lactamase ratio, antagonist mode; series mostly up to 76.7 µM;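 note: receptor activated by calcitriol during compound treatment; % is set by controls: 0 for no effect and ±100 for the full control effect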
# How it was run: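 VDR-UAS-bla HEK293T cells (2000/well, 2% charcoal-stripped FBS) were treated with titrated compounds plus 1-alpha,25-dihydroxyvitamin D3 (50 nM or 3 nM final) for 16 h at 37 C. CCF4 beta-lactamase fluorescence was read; Hill fits gave IC50.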
# [14] = qHTS assay for small molecule agonists of retinoid X receptor alpha signaling (AID 588544); conditions: HEK293T RXRa-UAS-bla, beta-lactamase reporter, 18 h; 530 nm emission
# [15] = biological target: Thyroid hormone receptor beta (Homo sapiens) (UniProt P10828); test: qHTS assay for small molecule antagonists of thyroid hormone receptor beta signaling (AID 588547; active = well fitted inhibition curve with a large enough effect in the signal ratio, with a control signal flat, not every such curve was filed as active; the % refers to the signal ratio;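 note: cells stimulated with 0.4 nM T3 agonist during compound exposure; % is set by controls: 0 for no effect and ±100 for the full control effect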); conditions: TR-UAS-bla HEK293, beta-lactamase ratio, antagonist mode, 18 h
# How it was run: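 TR-UAS-bla GripTite HEK293 cells in 2% charcoal/dextran FBS medium were preincubated 4 h at 37 C, given compound (0.59 nM to 92 uM) plus 0.4 nM T3 (final) for 18 h, then CCF4 for 2 h at RT; Hill fit gave IC50.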
# [16] = biological target: Androgen receptor (Homo sapiens) (UniProt P10275); test: qHTS assay for small molecule agonists of androgen receptor signaling (AID 588515; active = well fitted curve in the direction sought with a large enough effect in the signal ratio, with a control signal flat; the % refers to the signal ratio; note: % is set by controls: 0 for no effect and ±100 for the full control effect); conditions: AR-UAS-bla HEK293, beta-lactamase ratio, agonist 16 h; stronger effect = higher value
# How it was run: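 EC50 and efficacy came from Hill fits of titrations (up to 92 uM) normalized to 30 nM R1881 as 100% and DMSO as 0%. Compound exposure was 16 h at 37 C on AR-UAS-bla HEK293 cells, with a 405/460/530 nm CCF4 fluorescence read.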
# [17] = biological target: Androgen receptor (Homo sapiens) (UniProt P10275); test: qHTS assay for small molecule antagonists of androgen receptor signaling (AID 588516; active = well fitted curve in the direction sought with a large enough effect in the signal ratio, with a control signal flat, not every such curve was filed as active; the % refers to the signal ratio; note: % is set by controls: 0 for no effect and ±100 for the full control effect); conditions: AR-UAS-bla HEK293, beta-lactamase ratio, antagonist mode, 16 h; series mostly up to 76.8 µM
# How it was run: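 Compounds tested in titration against 10 nM R1881 in AR-responsive bla reporter HEK 293 cells; CCF4 fluorescence (460/530 nm) after 16 h exposure gave IC50 and efficacy.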
# [18] = qHTS assay for small molecule antagonists of peroxisome proliferator-activated receptor delta signaling (AID 588535; active = well fitted inhibition curve with a large enough effect in the signal ratio, with a control signal flat, not every such curve was filed as active; the % refers to the signal ratio;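 for max response: cells co-treated with a PPAR-delta agonist as stimulator during compound exposure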); conditions: HEK293T PPARd-UAS-bla, beta-lactamase FRET ratio, 18 h; 460 nm channel
# How it was run: (§2)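 GeneBLAzer PPAR-delta-UAS-bla HEK293T cells in medium with 2% charcoal/dextran FBS were preincubated 5 hrs at 37 C, then given compounds, incubated 18 hrs at 37 C, and read by CCF4 beta-lactamase fluorescence; IC50 from Hill fits.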
# [19] = biological target: Peroxisome proliferator-activated receptor delta (Homo sapiens) (UniProt Q03181); test: as above; conditions: HEK293T PPARd-UAS-bla, beta-lactamase FRET ratio, 18 h; series mostly up to 76.7 µM
# How it was run: as §2
# [20] = biological target: Bile acid receptor (Homo sapiens) (UniProt Q96RI1); test: qHTS assay for small molecule antagonists of farnesoid X receptor signaling (AID 588526); conditions: HEK293T FXR-UAS-bla, beta-lactamase ratio, antagonist mode; series mostly up to 76.7 µM; note: % is set by controls: 0 for no effect and ±100 for the full control effect
# How it was run: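 Concentration-response titrations were fitted to the Hill equation for half-maximal inhibition and maximal response, with data normalised to 50 uM chenodeoxycholic acid and DMSO control wells. Cells: FXR-UAS-bla HEK293T, dialyzed FBS.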
smiles,measurement,setting,value
CCc1nc(N)nc(N)c1-c1ccc(Cl)cc1,activation,[1],-5.01% (inactive) and -3.58% (inactive)
same,outcome,[2],inactive
Cc1cn([C@H]2C=C[C@@H](CO)O2)c(=O)[nH]c1=O,activation,[1],-2.48% (inactive) and 1.31% (inactive) and -0.393% (inactive)
same,outcome,[2],inactive
CCCCNC(=O)NS(=O)(=O)c1ccc(C)cc1,activation,[1],0.0302% (inactive) and 2.67% (inactive)
same,outcome,[2],inactive
O=c1oc2ccccc2c(O)c1C(CC(O)c1ccc(-c2ccc(Br)cc2)cc1)c1ccccc1 (centres undefined),activation,[1],-8.03% (inactive)
O=c1[nH]c2ccccc2n1C1CCN(CCCC(c2ccc(F)cc2)c2ccc(F)cc2)CC1,Potency,[3],inactive
same,activation,[1],-1.92% (inactive)
same,activation,[4],4.7% (inactive)
same,Potency,[5],inactive
same,max response,[6],-25.7%
same,Potency,[7],17800 nM (active)
C[C@]12C/C(=C/O)C(=O)C[C@@H]1CC[C@@H]1[C@@H]2CC[C@@]2(C)[C@H]1CC[C@]2(C)O,Potency,[3],562 nM (active)
same,activation,[1],1.58% (inactive)
same,activation,[4],-7.95% (inactive)
same,outcome,[8],inactive
same,outcome,[9],inactive
CCCC(C)(COC(N)=O)COC(=O)NC(C)C (centres undefined),outcome,[10],inactive
same,Potency,[3],inactive
same,outcome,[11],inactive
same,Potency,[12],inactive
same,outcome,[13],inactive
same,outcome,[8],inactive
same,max response,[14],-3.14% and 6.33%
same,outcome,[9],inactive
same,max response,[6],3.28% and 3.87%
same,max response,[7],1.9% (inactive) and -6.86% (inactive)
same,activity change % (negative = inhibition),[15],4.32% (inactive) and -7.39% (inactive)
C#C[C@]1(O)CC[C@H]2[C@@H]3CCC4=Cc5oncc5C[C@]4(C)[C@H]3CC[C@@]21C,activation,[1],-1.05% (inactive)
same,outcome,[2],inactive
CC(C)OC(=O)C(C)(C)Oc1ccc(C(=O)c2ccc(Cl)cc2)cc1,activation,[1],2.77% (inactive)
CC(C)C(=O)Nc1ccc([N+](=O)[O-])c(C(F)(F)F)c1,Potency,[3],inactive
same,activation,[1],-2.87% (inactive) and 6.82% (inactive)
CN(Cc1cnc2nc(N)nc(N)c2n1)c1ccc(C(=O)N[C@@H](CCC(=O)O)C(=O)O)cc1,activation,[1],-5.02% (inactive)
COc1cc2c(c(OC)c1OC)-c1ccc(OC)c(=O)cc1[C@@H](NC(C)=O)CC2,outcome,[10],inactive
same,activation,[1],-2.29% (inactive)
same,activation,[4],-3.94% (inactive) and -2.86% (inactive)
same,Potency,[5],inactive
same,activity change % (negative = inhibition),[15],-20.1% (inactive)
CN(C)CCC=C1c2ccccc2CCc2ccccc21,activation,[1],-2.7% (inactive) and 0.944% (inactive)
same,activation,[4],-8.68% (inactive)
same,activity change % (negative = inhibition),[15],-28.2% (inactive)
Nc1ccncc1,outcome,[10],inactive
same,Potency,[3],inactive
same,activation,[16],-4.84% (inactive)
same,outcome,[17],inactive
same,outcome,[2],inactive
same,max response,[18],-23%
same,outcome,[19],inactive
same,outcome,[13],inactive
same,outcome,[8],inactive
same,max response,[14],-10.7%
same,outcome,[9],inactive
same,max response,[6],-5.09%
same,max response,[7],-7.1% (inactive)
CCCN(CCC)S(=O)(=O)c1ccc(C(=O)O)cc1,activation,[1],-0.735% (inactive) and 0.243% (inactive)
same,outcome,[2],inactive
C[C@H]1O[C@@H](O[C@H]2[C@@H](O)C[C@H](O[C@H]3[C@@H](O)C[C@H](O[C@H]4CC[C@@]5(C)[C@H](CC[C@@H]6[C@@H]5CC[C@]5(C)[C@@H](C7=CC(=O)OC7)CC[C@]65O)C4)O[C@@H]3C)O[C@@H]2C)C[C@H](O)[C@@H]1O,activation,[1],-2.75% (inactive)
same,activation,[4],-14.2% (inactive)
same,Potency,[5],355 nM (active)
same,outcome,[9],inactive
CNCC(O)c1ccc(O)cc1 (centres undefined),outcome,[10],inactive
same,Potency,[3],inactive
same,Potency,[20],inactive
same,activation,[1],-1.79% (inactive)
same,activation,[4],9.17% (inactive)
same,Potency,[5],inactive
same,outcome,[2],inactive
same,max response,[18],-16.7%
same,outcome,[19],inactive
same,outcome,[13],inactive
same,outcome,[8],inactive
same,max response,[14],4.18%
same,outcome,[9],inactive
same,max response,[6],8.32%
same,max response,[7],7.59% (inactive)
same,activity change % (negative = inhibition),[15],3.5% (inactive)
NCC(O)c1ccc(O)cc1 (centres undefined),outcome,[11],inactive
same,outcome,[13],inactive
same,outcome,[8],inactive
same,max response,[14],14.7%
same,max response,[6],5.99%
same,max response,[7],1.76% (inactive)
